This passage reports binding signal results from PMC7862700, “An all-to-all approach to the identification of sequence-specific readers for epigenetic DNA modifications on cytosine”.

Experiment in all cases: DAPPL (digital affinity profiling via proximity ligation, sequencing); 10 mM Tris-HCl pH 7.5, 50 mM NaCl, 1 mM DTT, 4% glycerol, room temperature, 30 min; GST-TFs on glutathione beads, 16-mer random dsDNA library, 0.1% formaldehyde crosslink after washing; high values mean tight binding
One experiment addresses T1, FEV (Homo sapiens, UniProt Q99581 1-238).
T1 sequence: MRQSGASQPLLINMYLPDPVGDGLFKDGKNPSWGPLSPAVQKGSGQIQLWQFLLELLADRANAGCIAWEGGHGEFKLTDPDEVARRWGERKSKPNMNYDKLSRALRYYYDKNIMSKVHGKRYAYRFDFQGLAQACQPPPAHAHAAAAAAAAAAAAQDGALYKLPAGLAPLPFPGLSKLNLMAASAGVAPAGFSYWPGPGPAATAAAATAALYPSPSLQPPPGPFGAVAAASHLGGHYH
The conditions noted are these: protein: recombinant; tags: N-terminal GST; dsDNA, one strand shown. Summed up:
(§1)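 In yeast, human transcription factors were expressed with a GST fusion, then pulled down on glutathione beads and given DNA barcodes. Pooled with a tag-only sample, they were exposed to 200 nmole of a 16-mer random double-stranded DNA library (Tris/NaCl/DTT/glycerol buffer, room temperature, 30 min), washed, crosslinked with 0.1% formaldehyde, proximity-ligated using BsaI/T4 ligase for 1 h at 37 °C, PCR-amplified and read on an Illumina NextSeq500. Each hexamer's frequency of reads for a factor, divided by the matching frequency for the tag-only sample, gives the binding signal.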

The target of a further experiment is ETV5 (Homo sapiens, UniProt P41161 1-510). To be noted: protein: recombinant; tags: N-terminal GST; dsDNA, one strand shown. The method in brief:
as §1

Another experiment deals with HSF1 (Homo sapiens, UniProt Q00613 1-529). To be noted: protein: recombinant; tags: N-terminal GST; chain copies: 3; dsDNA, one strand shown. Summed up:
as §1

The next experiment deals with T2, SPIC (Homo sapiens, UniProt Q8N5J4 1-248).
T2 sequence: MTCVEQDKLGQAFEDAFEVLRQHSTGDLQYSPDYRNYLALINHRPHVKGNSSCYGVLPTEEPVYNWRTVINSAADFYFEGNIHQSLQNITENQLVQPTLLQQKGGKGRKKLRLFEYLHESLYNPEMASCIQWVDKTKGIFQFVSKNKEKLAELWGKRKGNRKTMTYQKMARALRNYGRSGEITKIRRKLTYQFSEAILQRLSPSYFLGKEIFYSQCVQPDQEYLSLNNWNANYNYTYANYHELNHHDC
To be noted: protein: recombinant; tags: N-terminal GST; dsDNA, one strand shown. The method in brief:
as §1

Another experiment concerns the target ELF4 (Homo sapiens, UniProt Q99607 1-663). To be noted: protein: recombinant; tags: N-terminal GST; dsDNA, one strand shown. Summed up:
as §1

A further experiment deals with T3, ELK4 (Homo sapiens, UniProt P28324-2 1-405).
T3 sequence: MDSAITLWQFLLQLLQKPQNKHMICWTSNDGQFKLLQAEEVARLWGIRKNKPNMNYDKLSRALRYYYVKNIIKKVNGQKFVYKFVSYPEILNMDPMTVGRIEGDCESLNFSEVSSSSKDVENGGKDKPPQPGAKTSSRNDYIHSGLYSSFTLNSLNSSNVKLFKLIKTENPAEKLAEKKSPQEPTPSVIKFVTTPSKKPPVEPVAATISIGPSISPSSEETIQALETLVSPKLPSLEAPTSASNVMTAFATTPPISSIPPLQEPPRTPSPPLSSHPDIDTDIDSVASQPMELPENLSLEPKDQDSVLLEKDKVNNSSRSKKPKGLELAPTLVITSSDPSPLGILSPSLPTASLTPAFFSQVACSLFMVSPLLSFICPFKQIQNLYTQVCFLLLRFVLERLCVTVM
The conditions noted are these: protein: recombinant; tags: N-terminal GST; dsDNA, one strand shown. The method in brief: as §1

The next experiment concerns the target T4, ETV2 (Homo sapiens, UniProt O00321 1-342).
T4 sequence: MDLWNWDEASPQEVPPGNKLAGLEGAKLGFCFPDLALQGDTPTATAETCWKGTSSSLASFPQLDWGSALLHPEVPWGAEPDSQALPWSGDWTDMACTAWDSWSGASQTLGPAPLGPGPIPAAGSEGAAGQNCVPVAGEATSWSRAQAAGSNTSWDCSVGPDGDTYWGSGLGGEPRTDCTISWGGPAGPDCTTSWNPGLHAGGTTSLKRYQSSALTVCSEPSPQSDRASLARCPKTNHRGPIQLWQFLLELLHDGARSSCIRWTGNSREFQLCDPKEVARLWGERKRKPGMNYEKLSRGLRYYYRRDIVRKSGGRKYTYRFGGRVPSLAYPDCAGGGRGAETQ
To be noted: protein: recombinant; tags: N-terminal GST; dsDNA, one strand shown. Summed up: as §1

A further experiment addresses T5, ELF3 (Homo sapiens, UniProt P78545 1-371).
T5 sequence: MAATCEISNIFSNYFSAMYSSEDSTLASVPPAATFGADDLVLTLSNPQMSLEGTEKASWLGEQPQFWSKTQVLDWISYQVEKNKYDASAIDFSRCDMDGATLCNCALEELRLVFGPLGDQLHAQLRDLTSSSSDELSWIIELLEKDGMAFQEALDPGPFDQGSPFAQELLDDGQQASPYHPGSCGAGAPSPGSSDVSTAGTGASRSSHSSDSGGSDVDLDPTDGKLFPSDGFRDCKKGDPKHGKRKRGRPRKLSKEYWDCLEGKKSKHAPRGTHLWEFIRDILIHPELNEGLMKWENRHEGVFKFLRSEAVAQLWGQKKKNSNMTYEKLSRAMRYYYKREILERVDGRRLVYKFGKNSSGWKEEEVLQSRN
To be noted: protein: recombinant; tags: N-terminal GST; dsDNA, one strand shown. Summed up: as §1

For the next experiment, the target named is CRX (Homo sapiens, UniProt O43186 1-299). The conditions noted are these: protein: recombinant; tags: N-terminal GST; dsDNA, one strand shown. The method in brief:
as §1

The target of another experiment is ETV1 (Homo sapiens, UniProt P50549 1-477). The conditions noted are these: protein: recombinant; tags: N-terminal GST; dsDNA, one strand shown. The method in brief:
as §1

In another experiment the target is T6, ERF (Homo sapiens, UniProt P50548 1-548).
T6 sequence: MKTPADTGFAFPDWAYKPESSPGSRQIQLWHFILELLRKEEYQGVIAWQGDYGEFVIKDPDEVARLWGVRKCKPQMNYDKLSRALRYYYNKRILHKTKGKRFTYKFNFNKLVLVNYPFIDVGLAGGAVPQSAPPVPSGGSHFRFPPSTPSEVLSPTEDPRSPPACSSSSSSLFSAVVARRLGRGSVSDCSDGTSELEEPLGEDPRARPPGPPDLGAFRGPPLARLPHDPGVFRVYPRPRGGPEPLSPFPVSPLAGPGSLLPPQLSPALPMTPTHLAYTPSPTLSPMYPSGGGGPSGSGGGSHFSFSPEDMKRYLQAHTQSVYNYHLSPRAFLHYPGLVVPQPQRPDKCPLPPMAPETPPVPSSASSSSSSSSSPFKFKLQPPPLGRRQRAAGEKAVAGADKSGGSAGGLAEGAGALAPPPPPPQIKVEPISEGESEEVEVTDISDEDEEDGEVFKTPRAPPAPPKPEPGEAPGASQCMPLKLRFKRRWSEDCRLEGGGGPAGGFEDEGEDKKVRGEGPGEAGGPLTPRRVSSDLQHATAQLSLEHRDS
The conditions noted are these: protein: recombinant; tags: N-terminal GST; dsDNA, one strand shown. Summed up:
as §1

Another experiment has as its target T7, ETV3L (Homo sapiens, UniProt Q6ZN32 1-361).
T7 sequence: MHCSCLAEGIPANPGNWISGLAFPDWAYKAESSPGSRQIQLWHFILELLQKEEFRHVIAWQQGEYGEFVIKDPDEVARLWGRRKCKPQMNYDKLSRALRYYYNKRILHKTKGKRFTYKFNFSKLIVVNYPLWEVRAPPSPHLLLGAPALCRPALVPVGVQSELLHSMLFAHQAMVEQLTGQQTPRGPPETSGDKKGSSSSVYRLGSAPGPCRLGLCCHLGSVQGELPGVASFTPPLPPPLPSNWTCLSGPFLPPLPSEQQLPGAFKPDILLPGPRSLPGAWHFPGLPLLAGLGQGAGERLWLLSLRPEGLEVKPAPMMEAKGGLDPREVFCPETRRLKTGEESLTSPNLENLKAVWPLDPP
To be noted: protein: recombinant; tags: N-terminal GST; dsDNA, one strand shown. The method in brief: as §1

Another experiment concerns the target T8, ETS2 (Homo sapiens, UniProt P15036 1-469).
T8 sequence: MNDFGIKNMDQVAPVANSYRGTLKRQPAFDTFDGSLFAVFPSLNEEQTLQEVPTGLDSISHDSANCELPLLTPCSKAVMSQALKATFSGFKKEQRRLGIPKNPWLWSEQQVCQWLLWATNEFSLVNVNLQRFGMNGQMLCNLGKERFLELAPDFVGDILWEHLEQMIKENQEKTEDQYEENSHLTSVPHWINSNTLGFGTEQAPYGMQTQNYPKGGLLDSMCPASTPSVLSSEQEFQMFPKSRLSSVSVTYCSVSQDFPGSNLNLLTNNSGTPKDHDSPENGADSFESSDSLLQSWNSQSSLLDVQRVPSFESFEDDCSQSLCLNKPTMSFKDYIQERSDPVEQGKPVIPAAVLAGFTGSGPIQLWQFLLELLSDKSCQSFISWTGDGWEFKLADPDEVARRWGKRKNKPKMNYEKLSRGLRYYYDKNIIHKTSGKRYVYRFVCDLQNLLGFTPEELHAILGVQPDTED
The conditions noted are these: protein: recombinant; tags: N-terminal GST; dsDNA, one strand shown. The method in brief:
as §1

For a further experiment, the target named is T9, SPDEF (Homo sapiens, UniProt O95238 1-335).
T9 sequence: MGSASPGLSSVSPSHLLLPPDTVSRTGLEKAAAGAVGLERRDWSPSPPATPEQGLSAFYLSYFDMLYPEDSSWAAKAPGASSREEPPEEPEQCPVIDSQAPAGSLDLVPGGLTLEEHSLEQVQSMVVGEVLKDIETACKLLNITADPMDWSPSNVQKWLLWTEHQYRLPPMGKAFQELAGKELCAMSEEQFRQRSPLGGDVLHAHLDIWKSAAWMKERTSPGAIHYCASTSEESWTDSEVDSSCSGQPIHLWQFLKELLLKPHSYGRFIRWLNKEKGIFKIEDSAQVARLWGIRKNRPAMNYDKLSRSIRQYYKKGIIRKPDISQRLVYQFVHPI
To be noted: protein: recombinant; tags: N-terminal GST; dsDNA, one strand shown. The method in brief:
as §1

For another experiment, the target named is T10, ETV7 (Homo sapiens, UniProt Q9Y603 1-341).
T10 sequence: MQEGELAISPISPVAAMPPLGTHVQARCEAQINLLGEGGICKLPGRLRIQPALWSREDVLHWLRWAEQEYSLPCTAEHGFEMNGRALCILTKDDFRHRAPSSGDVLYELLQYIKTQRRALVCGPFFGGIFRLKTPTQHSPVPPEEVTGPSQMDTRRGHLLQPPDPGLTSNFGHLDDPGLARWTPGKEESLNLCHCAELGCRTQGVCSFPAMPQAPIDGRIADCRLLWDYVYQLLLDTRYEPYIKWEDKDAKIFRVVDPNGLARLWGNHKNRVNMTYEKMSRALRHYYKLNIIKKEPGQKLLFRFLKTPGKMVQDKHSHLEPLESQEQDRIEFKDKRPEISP
The conditions noted are these: protein: recombinant; tags: N-terminal GST; dsDNA, one strand shown. Summed up: as §1

The next experiment deals with T11, ELF5 (Homo sapiens, UniProt Q9UKW6-2 1-255).
T11 sequence: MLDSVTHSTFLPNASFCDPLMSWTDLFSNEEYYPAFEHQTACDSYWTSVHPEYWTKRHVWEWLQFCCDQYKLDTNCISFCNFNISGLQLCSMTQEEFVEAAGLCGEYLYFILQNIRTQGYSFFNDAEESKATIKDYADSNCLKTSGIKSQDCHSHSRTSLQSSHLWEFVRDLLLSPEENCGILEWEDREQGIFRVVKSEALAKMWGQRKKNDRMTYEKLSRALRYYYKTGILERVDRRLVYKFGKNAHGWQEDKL
The conditions noted are these: protein: recombinant; tags: N-terminal GST; dsDNA, one strand shown. Summed up: as §1

The target in the next experiment is T12, ETV3 (Homo sapiens, UniProt P41162-2 1-143).
T12 sequence: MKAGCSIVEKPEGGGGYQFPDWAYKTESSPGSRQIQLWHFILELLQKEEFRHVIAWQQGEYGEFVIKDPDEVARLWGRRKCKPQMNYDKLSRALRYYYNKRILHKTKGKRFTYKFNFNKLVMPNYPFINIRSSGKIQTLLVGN
The conditions noted are these: protein: recombinant; tags: N-terminal GST; dsDNA, one strand shown. Summed up:
as §1

The next experiment has as its target ETV6 (Homo sapiens, UniProt P41212 1-452). To be noted: protein: recombinant; tags: N-terminal GST; dsDNA, one strand shown. The method in brief:
as §1

Chain of ETV5 (P41161 whole entry): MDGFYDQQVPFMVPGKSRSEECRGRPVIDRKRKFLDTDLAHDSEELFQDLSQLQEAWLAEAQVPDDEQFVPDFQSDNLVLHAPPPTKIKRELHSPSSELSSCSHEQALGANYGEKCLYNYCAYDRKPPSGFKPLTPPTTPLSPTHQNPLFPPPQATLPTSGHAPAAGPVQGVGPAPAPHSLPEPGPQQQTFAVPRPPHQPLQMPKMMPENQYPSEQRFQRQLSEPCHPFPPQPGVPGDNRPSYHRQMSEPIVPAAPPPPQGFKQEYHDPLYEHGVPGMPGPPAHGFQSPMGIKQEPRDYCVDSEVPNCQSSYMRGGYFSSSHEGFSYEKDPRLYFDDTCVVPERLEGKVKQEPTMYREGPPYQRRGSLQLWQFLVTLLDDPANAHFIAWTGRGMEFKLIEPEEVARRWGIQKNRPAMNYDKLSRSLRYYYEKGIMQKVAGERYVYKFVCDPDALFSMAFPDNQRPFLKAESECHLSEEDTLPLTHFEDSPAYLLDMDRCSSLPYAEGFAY
Chain of ETV6 (P41212 whole entry): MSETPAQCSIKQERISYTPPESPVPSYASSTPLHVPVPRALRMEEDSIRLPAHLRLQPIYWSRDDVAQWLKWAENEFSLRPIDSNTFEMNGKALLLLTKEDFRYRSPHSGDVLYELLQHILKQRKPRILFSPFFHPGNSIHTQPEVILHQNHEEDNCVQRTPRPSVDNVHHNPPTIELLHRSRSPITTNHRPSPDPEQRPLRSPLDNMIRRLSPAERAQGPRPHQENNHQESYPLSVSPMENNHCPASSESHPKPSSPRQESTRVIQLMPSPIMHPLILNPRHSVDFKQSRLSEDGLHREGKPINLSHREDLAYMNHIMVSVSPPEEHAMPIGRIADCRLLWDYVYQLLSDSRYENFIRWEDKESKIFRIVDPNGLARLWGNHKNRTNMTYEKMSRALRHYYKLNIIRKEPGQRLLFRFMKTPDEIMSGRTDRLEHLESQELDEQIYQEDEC
Chain of ETV1 (P50549 whole entry): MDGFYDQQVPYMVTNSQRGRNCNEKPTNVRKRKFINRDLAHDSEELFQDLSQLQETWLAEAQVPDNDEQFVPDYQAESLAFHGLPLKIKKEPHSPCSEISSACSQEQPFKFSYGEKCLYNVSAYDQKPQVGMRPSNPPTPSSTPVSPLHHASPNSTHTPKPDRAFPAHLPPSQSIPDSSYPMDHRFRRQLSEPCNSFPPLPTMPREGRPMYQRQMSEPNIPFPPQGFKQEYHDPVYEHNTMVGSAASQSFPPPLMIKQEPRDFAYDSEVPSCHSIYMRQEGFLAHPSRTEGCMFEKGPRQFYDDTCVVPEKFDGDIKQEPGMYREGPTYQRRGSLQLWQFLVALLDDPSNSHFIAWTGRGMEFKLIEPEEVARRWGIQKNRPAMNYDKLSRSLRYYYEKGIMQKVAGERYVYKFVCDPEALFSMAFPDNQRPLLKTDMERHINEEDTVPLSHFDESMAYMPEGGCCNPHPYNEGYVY
Chain of CRX (O43186 whole entry): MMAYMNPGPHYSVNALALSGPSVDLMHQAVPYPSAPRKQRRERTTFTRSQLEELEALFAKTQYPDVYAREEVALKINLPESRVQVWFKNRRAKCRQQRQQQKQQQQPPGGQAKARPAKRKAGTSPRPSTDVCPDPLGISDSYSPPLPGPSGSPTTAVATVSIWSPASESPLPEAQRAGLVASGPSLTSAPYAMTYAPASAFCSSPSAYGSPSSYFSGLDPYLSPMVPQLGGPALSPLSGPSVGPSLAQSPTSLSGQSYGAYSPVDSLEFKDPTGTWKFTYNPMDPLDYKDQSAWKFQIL
Chain of HSF1 (Q00613 whole entry): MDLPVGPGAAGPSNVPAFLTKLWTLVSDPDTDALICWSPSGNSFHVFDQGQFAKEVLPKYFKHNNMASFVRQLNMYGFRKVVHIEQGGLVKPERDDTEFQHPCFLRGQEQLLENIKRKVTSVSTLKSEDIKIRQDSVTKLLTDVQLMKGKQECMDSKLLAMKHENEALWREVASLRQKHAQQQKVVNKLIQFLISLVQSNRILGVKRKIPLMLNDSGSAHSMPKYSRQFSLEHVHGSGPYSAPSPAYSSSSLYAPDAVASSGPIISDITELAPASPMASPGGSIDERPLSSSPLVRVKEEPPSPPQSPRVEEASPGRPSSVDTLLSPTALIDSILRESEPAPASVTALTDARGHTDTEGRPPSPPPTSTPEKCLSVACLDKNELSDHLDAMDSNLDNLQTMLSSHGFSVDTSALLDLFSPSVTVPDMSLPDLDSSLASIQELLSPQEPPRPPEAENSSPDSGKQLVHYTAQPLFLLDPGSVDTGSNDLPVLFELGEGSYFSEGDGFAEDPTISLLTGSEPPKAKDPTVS
Chain of ELF4 (Q99607 whole entry): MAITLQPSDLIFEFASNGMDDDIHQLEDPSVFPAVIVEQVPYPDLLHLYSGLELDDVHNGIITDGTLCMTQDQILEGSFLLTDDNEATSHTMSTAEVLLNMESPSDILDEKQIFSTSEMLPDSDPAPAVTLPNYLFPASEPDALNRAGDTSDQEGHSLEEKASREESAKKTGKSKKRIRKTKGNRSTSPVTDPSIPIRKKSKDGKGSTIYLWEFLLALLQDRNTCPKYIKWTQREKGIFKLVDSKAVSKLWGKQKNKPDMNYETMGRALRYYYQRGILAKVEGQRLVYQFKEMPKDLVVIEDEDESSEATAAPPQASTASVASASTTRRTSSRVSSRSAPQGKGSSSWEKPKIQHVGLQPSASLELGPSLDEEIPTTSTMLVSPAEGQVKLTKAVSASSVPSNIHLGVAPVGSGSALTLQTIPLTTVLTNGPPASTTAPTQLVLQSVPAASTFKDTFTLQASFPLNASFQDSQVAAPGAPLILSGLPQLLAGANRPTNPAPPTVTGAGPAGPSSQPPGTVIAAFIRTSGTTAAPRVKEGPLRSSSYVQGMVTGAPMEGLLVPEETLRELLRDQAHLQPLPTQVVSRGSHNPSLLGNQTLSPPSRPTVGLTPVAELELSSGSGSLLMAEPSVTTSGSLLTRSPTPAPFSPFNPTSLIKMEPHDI

Turning to CTGTTC, the binding signal with FEV is 1.33 fold enrichment (6-mer frequency, TF over GST control); with ETV5 it was 1.39 fold enrichment (6-mer frequency, TF over GST control); with HSF1 it was 1.38 fold enrichment (6-mer frequency, TF over GST control); in the experiment with SPIC, 1.44 fold enrichment (6-mer frequency, TF over GST control); in the experiment with ELF4 it was 1.42 fold enrichment (6-mer frequency, TF over GST control); with ELK4 it was 1.19 fold enrichment (6-mer frequency, TF over GST control). Besides, the binding signal in the experiment with ETV2 was 1.38 fold enrichment (6-mer frequency, TF over GST control); in the experiment with ELF3, 1.63 fold enrichment (6-mer frequency, TF over GST control); with CRX it was 1.07 fold enrichment (6-mer frequency, TF over GST control); with ETV1, 1.46 fold enrichment (6-mer frequency, TF over GST control); with ERF it was 1.52 fold enrichment (6-mer frequency, TF over GST control); with ETV3L, 1.31 fold enrichment (6-mer frequency, TF over GST control). The binding signal is 1.44 fold enrichment (6-mer frequency, TF over GST control) with ETS2; 1.29 fold enrichment (6-mer frequency, TF over GST control) in the experiment with SPDEF; 1.42 fold enrichment (6-mer frequency, TF over GST control) in the experiment with ETV7; 1.52 fold enrichment (6-mer frequency, TF over GST control) with ELF5; 1.51 fold enrichment (6-mer frequency, TF over GST control) in the experiment with ETV3; 1.44 fold enrichment (6-mer frequency, TF over GST control) in the experiment with ETV6.
